# The panel holds about 79,000 compounds, 15% with a hit somewhere; the sample as a whole holds those more often. Values without a mark were called inactive. Active and inactive are the calls of the source. Cut-off read from the data, not from the text of the source: active = growth inhibition above about 70%; inactive = the rest.
# Key:
# [1] = NCI Yeast Anticancer Drug Screen. Data for the wt1 strain (AID 149);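 note: 0% = growth of vehicle-treated wt1 cultures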; details: S. cerevisiae wt1 strain (SPY 50644) growth inhibition, stronger effect = higher value
# How it was run: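 Measured: growth of wt1 yeast under compound versus vehicle treatment, reported as inhibition.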
# [2] = NCI Yeast Anticancer Drug Screen. Data for the rad50EPP+ strain (AID 151);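 note: 0% = growth of vehicle-treated control cultures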; details: S. cerevisiae rad50 mutant strain, stronger effect = higher value
# How it was run: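 rad50EPP+ yeast treated with test compounds. Readout: growth vs vehicle control.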
# [3] = NCI Yeast Anticancer Drug Screen. Data for the mgt1 strain (AID 153); details: S. cerevisiae mgt1 mutant growth inhibition, stronger effect = higher value
# How it was run: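 Growth inhibition relative to vehicle controls was scored for the mgt1 yeast strain after compound exposure.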
# [4] = NCI Yeast Anticancer Drug Screen. Data for the rad50 strain (AID 155);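 note: 0% = growth of vehicle-only cultures of the same strain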; details: S. cerevisiae rad50 strain growth inhibition, stronger effect = higher value
# How it was run: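 Growth of the mutant yeast was measured after compound exposure and referenced to vehicle-treated cultures.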
# [5] = NCI Yeast Anticancer Drug Screen. Data for the mec2-1 strain (AID 157); details: S. cerevisiae mec2-1 strain, stronger effect = higher value
# How it was run: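 Growth inhibition is read against vehicle-treated controls after compound exposure of the mec2-1 yeast strain, which is defective in DNA damage repair or cell cycle control.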
# [6] = NCI Yeast Anticancer Drug Screen. Data for the rad14 strain (AID 159);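 note: 0% = growth of vehicle-treated control cultures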; details: S. cerevisiae rad14 strain growth inhibition, stronger effect = higher value
# How it was run: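 Here, inhibition of yeast growth was measured after compound exposure, using a strain with a genetic defect in DNA damage repair and vehicle-treated cultures as the reference.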
# [7] = NCI Yeast Anticancer Drug Screen. Data for the CLN2oe strain (AID 163);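 note: 0% = growth of vehicle-only control cultures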; details: S. cerevisiae CLN2oe strain, stronger effect = higher value
# How it was run: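 Compound-treated yeast; growth vs vehicle ctrl = % inhibition. Genetically altered strain (cell-cycle control).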
# [8] = NCI Yeast Anticancer Drug Screen. Data for the cln2 rad14 strain (AID 165);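 note: 0% = growth equal to vehicle treated cultures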; details: S. cerevisiae cln2 rad14 strain, stronger effect = higher value
# How it was run: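 Growth inhibition, relative to vehicle-treated controls, is the read-out. The test organism is a yeast strain with defined genetic alterations, cln2 rad14.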
# [9] = NCI Yeast Anticancer Drug Screen. Data for the bub3 strain (AID 167); details: S. cerevisiae bub3 mutant strain, stronger effect = higher value
# How it was run: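 Whole-cell yeast assay. The mutant strain was incubated with compounds, and growth inhibition was determined by comparison with vehicle-treated cells.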
# [10] = NCI Yeast Anticancer Drug Screen. Data for the wt2 strain (AID 169);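 note: 0% = growth of vehicle-treated yeast cultures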; details: S. cerevisiae wt2 strain growth inhibition, stronger effect = higher value
# How it was run: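 Compound exposure of yeast; growth compared with vehicle controls; inhibition reported.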
# [11] = NCI Yeast Anticancer Drug Screen. Data for the mlh1 strain (AID 171);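 note: 0% = growth of vehicle-treated control cultures of the same strain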; details: S. cerevisiae mlh1 strain growth inhibition, stronger effect = higher value
# How it was run: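 Compounds are applied to a genetically altered yeast strain, and its growth is compared with that of vehicle-treated cultures to give percent inhibition.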
# [12] = NCI Yeast Anticancer Drug Screen. Data for the mlh1 rad18 strain (AID 175); details: S. cerevisiae mlh1 rad18 strain growth inhibition, stronger effect = higher value
# How it was run: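 Cells of a genetically altered yeast strain, deficient in DNA damage repair, were treated with compound. Their growth was then compared with that of vehicle-treated cultures to give inhibition.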
# [13] = NCI Yeast Anticancer Drug Screen. Data for the rad18 strain (AID 177); details: S. cerevisiae rad18 mutant growth inhibition, stronger effect = higher value
# How it was run: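 Compounds are applied to a repair-deficient yeast strain, and growth is compared with that of vehicle-treated cultures to give percent inhibition.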
# [14] = at 5.0 µM (retest, dose inferred, filed as 0.5)
# [15] = at 50.0 µM (retest, dose inferred, filed as 5.0)
smiles,measurement,setting,value
Cc1ccc(N(C=O)c2c([N+](=O)[O-])cc([N+](=O)[O-])c3c2=[N+]([O-])CN=3)cc1,growth inhibition,[1]; at 1.2 µM,3%
same,growth inhibition,[1]; at 3.7 µM,23%
same,growth inhibition,[1]; at 11.0 µM,20%
same,growth inhibition,[1]; at 33.0 µM,89% (active)
same,growth inhibition,[1]; at 100.0 µM,98% (active)
same,growth inhibition,[2]; at 1.2 µM,35%
same,growth inhibition,[2]; at 3.7 µM,51%
same,growth inhibition,[2]; at 11.0 µM,84% (active)
same,growth inhibition,[2]; at 33.0 µM,95% (active)
same,growth inhibition,[2]; at 100.0 µM,97% (active)
same,growth inhibition,[3]; at 1.2 µM,10%
same,growth inhibition,[3]; at 3.7 µM,-1%
same,growth inhibition,[3]; at 11.0 µM,52%
same,growth inhibition,[3]; at 33.0 µM,96% (active)
same,growth inhibition,[3]; at 100.0 µM,98% (active)
same,growth inhibition,[4]; at 1.2 µM,9%
same,growth inhibition,[4]; at 3.7 µM,18%
same,growth inhibition,[4]; [14],13%
same,growth inhibition,[4]; at 11.0 µM,25%
same,growth inhibition,[4]; at 33.0 µM,92% (active)
same,growth inhibition,[4]; [15],83% (active)
same,growth inhibition,[4]; at 50.0 µM,71.5% (active)
same,growth inhibition,[4]; at 100.0 µM,98% (active)
same,growth inhibition,[5]; at 1.2 µM,8%
same,growth inhibition,[5]; at 3.7 µM,19%
same,growth inhibition,[5]; [14],6%
same,growth inhibition,[5]; at 11.0 µM,32%
same,growth inhibition,[5]; at 33.0 µM,95% (active)
same,growth inhibition,[5]; [15],91% (active)
same,growth inhibition,[5]; at 50.0 µM,27.6%
same,growth inhibition,[5]; at 100.0 µM,98% (active)
same,growth inhibition,[6]; at 1.2 µM,-15%
same,growth inhibition,[6]; at 3.7 µM,1%
same,growth inhibition,[6]; at 11.0 µM,30%
same,growth inhibition,[6]; at 33.0 µM,94% (active)
same,growth inhibition,[6]; at 100.0 µM,97% (active)
same,growth inhibition,[7]; at 1.2 µM,-3%
same,growth inhibition,[7]; at 3.7 µM,8%
same,growth inhibition,[7]; at 11.0 µM,34%
same,growth inhibition,[7]; at 33.0 µM,95% (active)
same,growth inhibition,[7]; at 100.0 µM,98% (active)
same,growth inhibition,[8]; [14],28%
same,growth inhibition,[8]; [15],81% (active)
same,growth inhibition,[8]; at 50.0 µM,31.6%
same,growth inhibition,[9]; at 1.2 µM,-1%
same,growth inhibition,[9]; at 3.7 µM,5%
same,growth inhibition,[9]; [14],38%
same,growth inhibition,[9]; at 11.0 µM,19%
same,growth inhibition,[9]; at 33.0 µM,72% (active)
same,growth inhibition,[9]; [15],98% (active)
same,growth inhibition,[9]; at 50.0 µM,11%
same,growth inhibition,[9]; at 100.0 µM,97% (active)
same,growth inhibition,[10]; at 1.2 µM,9%
same,growth inhibition,[10]; at 3.7 µM,17%
same,growth inhibition,[10]; at 11.0 µM,46%
same,growth inhibition,[10]; at 33.0 µM,90% (active)
same,growth inhibition,[10]; at 100.0 µM,98% (active)
same,growth inhibition,[11]; at 1.2 µM,-1%
same,growth inhibition,[11]; at 3.7 µM,6%
same,growth inhibition,[11]; at 11.0 µM,48%
same,growth inhibition,[11]; at 33.0 µM,94% (active)
same,growth inhibition,[11]; at 100.0 µM,98% (active)
same,growth inhibition,[12]; [14],12%
same,growth inhibition,[12]; [15],98% (active)
same,growth inhibition,[12]; at 50.0 µM,41.3%
same,growth inhibition,[13]; at 1.2 µM,0%
same,growth inhibition,[13]; at 3.7 µM,14%
same,growth inhibition,[13]; at 11.0 µM,47%
same,growth inhibition,[13]; at 33.0 µM,91% (active)
same,growth inhibition,[13]; at 100.0 µM,98% (active)
